Assay [1] is described as follows: ATG_GAL4_TRANS: Attagene TRANS-FACTORIAL HepG2 Assay for GAL4 (Internal Marker) (AID 2282976; active means hit-call score of the fitted dose curve at least 0.9, where 1 is the maximum). To be noted: HepG2 Attagene TRANS GAL4 internal marker reporter. The gist of the method:
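HepG2 cells transiently transfected with multiplexed GAL4-UAS reporter constructs were dosed for 24 h. Reporter mRNA was measured by RT-PCR, 6-FAM primer extension, HpaI digestion and capillary electrophoresis, and gain of signal was fitted relative to DMSO.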

Assay [2] deals with Glucocorticoid receptor (Homo sapiens) (UniProt P04150). Nature of the assay: ATG_GR_TRANS: Attagene TRANS-FACTORIAL HepG2 Assay for human Glucocorticoid Receptor (GR) (AID 2282978; active means hit-call score of the fitted dose curve at least 0.9, where 1 is the maximum;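 further: activators score as hits since higher reporter transcript over DMSO is fitted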). Conditions: HepG2 Attagene TRANS GR reporter, mRNA transcription. The method, boiled down:
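Transiently transfected HepG2 cells express chimeric NR-GAL4 proteins acting on GAL4-UAS reporter units. Compounds are applied for 24 h. mRNA induction over DMSO is measured by capillary electrophoresis.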

Assay [3] has as its target Hepatocyte nuclear factor 4-alpha (Homo sapiens) (UniProt P41235). As to the kind of experiment: ATG_HNF4a_TRANS: Attagene TRANS-FACTORIAL HepG2 Assay for human Hepatocyte Nuclear Factor 4 alpha (HNF4a) (AID 2282982; active means hit-call score of the fitted dose curve at least 0.9, where 1 is the maximum). Conditions: HepG2 HNF4a transactivation reporter, mRNA readout. The gist of the method:
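Transfected HepG2 reporter cells are dosed for 24 h; reporter RNA is reverse-transcribed, amplified, fluorescently labelled and HpaI-digested before CE sizing. Positive-direction fit against DMSO.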

Assay [4] can be described thus: ATG_M_06_TRANS: Attagene TRANS-FACTORIAL HepG2 Assay for M06 Transcription Factor (Internal Marker) (AID 2282983; active means hit-call score of the fitted dose curve at least 0.9, where 1 is the maximum;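 further: reporter transcript level by RT-PCR then capillary electrophoresis fluorescence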). To be noted: HepG2 Attagene TRANS M06 internal marker reporter. The gist of the method:
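HepG2 cells transiently transfected with multiplexed GAL4-UAS reporter transcription units; after 24 h compound exposure, reporter mRNA measured by RT-PCR, FAM-labelled primer extension, HpaI digestion and capillary electrophoresis. Gain-of-signal fitted versus DMSO baseline; background control readout.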

Assay [5] can be described thus: ATG_M_32_TRANS: Attagene TRANS-FACTORIAL HepG2 Assay for M32 Transcription Factor (Internal Marker) (AID 2282984; active means hit-call score of the fitted dose curve at least 0.9, where 1 is the maximum). To be noted: HepG2 Attagene TRANS M32 internal marker reporter. The gist of the method: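 Using transiently transfected HepG2 cells exposed to test chemicals for 24 h, reporter transcripts are converted to labelled cDNA fragments and quantified by capillary electrophoresis. DMSO defines the activity baseline.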

The target of assay [6] is Nuclear receptor subfamily 4 group A member 2 (Homo sapiens) (UniProt P43354). Nature of the assay: ATG_NURR1_TRANS: Attagene TRANS-FACTORIAL HepG2 Assay for human Nuclear Receptor Related Protein 1 (NURR1) (AID 2282985; active means hit-call score of the fitted dose curve at least 0.9, where 1 is the maximum). Conditions: HepG2 Attagene TRANS reporter, mRNA readout. The gist of the method: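 Cells: HepG2, transiently transfected. Exposure: 24 h. Detection: fluorescence of labelled RT-PCR products separated by capillary electrophoresis; upward fit versus DMSO.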
Nuclear receptor subfamily 4 group A member 2 (Homo sapiens), sequence (P43354 whole entry, looked up): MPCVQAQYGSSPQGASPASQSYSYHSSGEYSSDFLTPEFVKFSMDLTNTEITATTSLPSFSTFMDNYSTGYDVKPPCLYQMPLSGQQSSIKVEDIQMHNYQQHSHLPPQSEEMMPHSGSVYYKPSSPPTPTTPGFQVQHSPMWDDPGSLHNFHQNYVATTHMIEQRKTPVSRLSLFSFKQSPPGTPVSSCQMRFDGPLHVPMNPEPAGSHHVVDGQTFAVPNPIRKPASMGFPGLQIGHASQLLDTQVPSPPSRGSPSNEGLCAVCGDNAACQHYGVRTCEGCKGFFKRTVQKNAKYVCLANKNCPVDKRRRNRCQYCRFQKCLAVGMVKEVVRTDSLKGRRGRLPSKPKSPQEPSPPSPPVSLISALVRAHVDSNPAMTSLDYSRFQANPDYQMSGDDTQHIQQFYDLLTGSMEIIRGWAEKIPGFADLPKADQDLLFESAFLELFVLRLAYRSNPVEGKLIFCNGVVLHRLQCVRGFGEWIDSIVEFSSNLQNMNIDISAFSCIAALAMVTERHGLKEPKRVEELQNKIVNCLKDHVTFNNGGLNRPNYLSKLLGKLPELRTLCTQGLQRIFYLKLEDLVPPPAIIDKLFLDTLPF

The target in assay [7] is Nuclear respiratory factor 1 (Homo sapiens) (UniProt Q16656). Nature of the assay: ATG_NRF1_CIS: Attagene CIS-FACTORIAL HepG2 Assay for human Nuclear Respiratory Factor 1 (NRF1) Orphan Gene (AID 2282987). Conditions: HepG2 NRF1 cis-element reporter, Attagene multiplex; actives raise or lower the signal. The method, boiled down:
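Reporter mRNA induction or loss in HepG2 cells after 24 h dosing; cis-regulated reporter constructs report endogenous transcription-factor activity. Quantified by RT-PCR/capillary electrophoresis fluorescence, DMSO-referenced.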

Assay [8] can be described thus: ATG_NFI_CIS: Attagene CIS-FACTORIAL HepG2 Assay for human Nuclear Factor I (NFI) (AID 2282989). Conditions: HepG2 cis-regulatory reporter, NFI response element transcription; actives raise or lower the signal. The method, boiled down: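 Transfected HepG2 liver cells, exposed 24 h, supplied total RNA for oligo(dT) reverse transcription and reporter-specific PCR. Labelled, HpaI-cut fragments were sized by capillary electrophoresis; DMSO set the baseline for bidirectional fitting.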

For assay [9], the target named is Myc proto-oncogene protein (Homo sapiens) (UniProt P01106). Nature of the assay: ATG_Myc_CIS: Attagene CIS-FACTORIAL HepG2 Assay for human Myelocytomatosis (Myc) Proto-Oncogene Transcription Factor (AID 2282990). To be noted: HepG2, Attagene cis-reporter transcription factor activity; actives raise or lower the signal. The gist of the method:
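HepG2, transient MRTU transfection (cis promoters, endogenous TFs); 24 h dosing; TriZol RNA → oligo(dT) RT → PCR → 6-FAM primer extension → HpaI cut → CE. Bidirectional fit vs DMSO.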

The nature of assay [10]: ATG_NRF2_ARE_CIS: Attagene CIS-FACTORIAL HepG2 Assay for human Nuclear Factor Erythroid 2 Related Factor 2 (NFR2) response to Antioxidant Response Elements (ARE) (AID 2282992).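 On AC50: reporter mRNA level measured by RT-PCR and capillary electrophoresis fluorescence.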 To be noted: HepG2 Attagene ARE/NRF2 reporter, transcription factor activity; actives raise or lower the signal. The gist of the method:
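Multiplexed reporter mRNA profiling in HepG2 after a 24 h chemical exposure. Curves fitted in both directions relative to DMSO negative control.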

The nature of assay [11]: ATG_Oct_MLP_CIS: Attagene CIS-FACTORIAL HepG2 Assay for human Octamer-Binding Transcription Factor (Oct) (AID 2282993). To be noted: HepG2 Attagene cis-factorial Oct reporter, mRNA; actives raise or lower the signal. The gist of the method:
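Using HepG2 cells bearing transfected cis-reporter constructs, mRNA induction was read after 24 h by fluorescent RT-PCR and capillary electrophoresis, with DMSO defining baseline for gain- or loss-of-signal fits.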

Assay [12] concerns the target Cellular tumor antigen p53 (Homo sapiens) (UniProt P04637). As to the kind of experiment: ATG_p53_CIS: Attagene CIS-FACTORIAL HepG2 Assay for human p53 Transcription Factor (AID 2282994). Conditions: HepG2 p53 cis-element reporter, Attagene mRNA; actives raise or lower the signal. The method, boiled down: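 Multiplexed reporter mRNA assay in human HepG2 liver cells; cis-regulated units report endogenous factor activity. Values come from bidirectional curve fitting against DMSO negative control after 24 h treatment.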

Assay [13] is described as follows: BSK_3C_TissueFactor: BioMAP Diversity Plus: 3C Assay for Tissue Factor Biomarker Activity (AID 2282997). To be noted: BioMAP 3C HUVEC, tissue factor biomarker readout; actives raise or lower the signal. The gist of the method:
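Primary human umbilical vein endothelial cells in the 3C system were exposed to test chemical for 24 h, then Tissue Factor measured by ELISA. Activity was fitted bidirectionally against DMSO as negative control and baseline.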

The nature of assay [14]: BSK_3C_uPAR: BioMAP Diversity Plus: 3C Assay for Urokinase-type plasminogen activator receptor (uPAR) Biomarker Activity (AID 2282998). To be noted: BioMAP 3C HUVEC, uPAR biomarker ELISA; actives raise or lower the signal. The gist of the method: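 In this endothelial cell-based assay, human umbilical vein primary cells were treated with chemicals and harvested at 24 h. uPAR was quantified using ELISA, with gains or losses fitted relative to DMSO controls.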
(In general: ELISA stands for enzyme-linked immunosorbent assay.)

Assay [15] can be described thus: ATG_Hpa5_TRANS: Attagene TRANS-FACTORIAL HepG2 Assay for human GAL4-Hpa5 Hepatocyte Transcription Factor Basal Promoter (AID 2282975; active means hit-call score of the fitted dose curve at least 0.9, where 1 is the maximum;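 further: hits are increases in reporter mRNA over DMSO baseline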). Conditions: HepG2 Attagene GAL4-Hpa5 transcription reporter. The gist of the method: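 Basal-promoter GAL4 background control within the HepG2 trans-factorial panel of transiently transfected reporter units. Reporter mRNA is measured 24 h after dosing by RT-PCR and capillary electrophoresis, fitted for gain of signal versus DMSO.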

Assay [16] addresses Oxysterols receptor LXR-beta (Homo sapiens) (UniProt P55055). Nature of the assay: ATG_LXRb_TRANS: Attagene TRANS-FACTORIAL HepG2 Assay for human Liver X Receptor beta (LXRb) (AID 2282981; active means hit-call score of the fitted dose curve at least 0.9, where 1 is the maximum). To be noted: HepG2 Attagene TRANS GAL4-LXRb reporter, mRNA. The method, boiled down:
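Cells: HepG2, transiently transfected with GAL4-UAS reporter units plus LXRb-Gal4 fusion. Treatment: 24 h. Detection: reporter mRNA by RT-PCR, 6-FAM labelling, HpaI digestion, capillary electrophoresis.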

Assay [17] addresses Oxysterols receptor LXR-alpha (Homo sapiens) (UniProt Q13133). As to the kind of experiment: ATG_LXRa_TRANS: Attagene TRANS-FACTORIAL HepG2 Assay for human Liver X Receptor alpha (LXRa) (AID 2282980; active means hit-call score of the fitted dose curve at least 0.9, where 1 is the maximum). Conditions: HepG2 Attagene TRANS reporter, LXRa transactivation. The method, boiled down: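 HepG2 cells were transiently transfected with multiplexed reporter units driven by chimeric LXRa–GAL4 fusion proteins, then dosed for 24 h. Reporter mRNA was quantified by RT-PCR, fluorescent labelling and capillary electrophoresis; gain of signal fitted against DMSO baseline.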

Assay [18] deals with Transcriptional activator Myb (Homo sapiens) (UniProt P10242). As to the kind of experiment: ATG_Myb_CIS: Attagene CIS-FACTORIAL HepG2 Assay for human Myeloblastosis (Myb) Proto-Oncogene Transcription Factor (AID 2282986). To be noted: HepG2 Attagene CIS-FACTORIAL Myb reporter transcription; actives raise or lower the signal. The method, boiled down: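 Using HepG2 liver cells bearing transiently transfected cis-promoter reporter constructs, the assay measures induction or loss of reporter mRNA after 24 hours of dosing. Detection used fluorescently labeled RT-PCR products separated by capillary electrophoresis.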
Transcriptional activator Myb (Homo sapiens), sequence (P10242 whole entry, looked up): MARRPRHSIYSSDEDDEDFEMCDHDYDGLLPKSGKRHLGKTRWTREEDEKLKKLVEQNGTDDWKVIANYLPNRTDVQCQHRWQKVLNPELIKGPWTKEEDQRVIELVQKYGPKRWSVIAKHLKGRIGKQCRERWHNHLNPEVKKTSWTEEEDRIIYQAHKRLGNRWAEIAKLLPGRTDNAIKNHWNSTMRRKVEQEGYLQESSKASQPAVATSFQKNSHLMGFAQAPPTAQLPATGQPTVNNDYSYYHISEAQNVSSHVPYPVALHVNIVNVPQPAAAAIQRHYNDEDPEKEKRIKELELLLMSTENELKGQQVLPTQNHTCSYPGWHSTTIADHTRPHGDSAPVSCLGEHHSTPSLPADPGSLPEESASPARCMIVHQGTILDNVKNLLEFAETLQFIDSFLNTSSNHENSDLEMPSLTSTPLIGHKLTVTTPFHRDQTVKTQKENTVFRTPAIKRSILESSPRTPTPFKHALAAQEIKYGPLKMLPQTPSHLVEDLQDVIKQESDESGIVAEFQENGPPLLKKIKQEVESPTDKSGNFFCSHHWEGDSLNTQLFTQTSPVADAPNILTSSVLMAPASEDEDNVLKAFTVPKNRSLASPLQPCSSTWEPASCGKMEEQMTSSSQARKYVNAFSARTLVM

From PubChem BioAssay (EPA / NIEHS) come the findings set out here.

SMILES strings stand for the structures. Records with an inconclusive call do not appear. Calls of active or inactive are those of the source. How the source made its calls, unless noted: active means hit-call score of the fitted dose curve at least 0.9, where 1 is the maximum; inactive means score below 0.9.

Nuclear respiratory factor 1 (Homo sapiens), sequence (Q16656 whole entry, looked up): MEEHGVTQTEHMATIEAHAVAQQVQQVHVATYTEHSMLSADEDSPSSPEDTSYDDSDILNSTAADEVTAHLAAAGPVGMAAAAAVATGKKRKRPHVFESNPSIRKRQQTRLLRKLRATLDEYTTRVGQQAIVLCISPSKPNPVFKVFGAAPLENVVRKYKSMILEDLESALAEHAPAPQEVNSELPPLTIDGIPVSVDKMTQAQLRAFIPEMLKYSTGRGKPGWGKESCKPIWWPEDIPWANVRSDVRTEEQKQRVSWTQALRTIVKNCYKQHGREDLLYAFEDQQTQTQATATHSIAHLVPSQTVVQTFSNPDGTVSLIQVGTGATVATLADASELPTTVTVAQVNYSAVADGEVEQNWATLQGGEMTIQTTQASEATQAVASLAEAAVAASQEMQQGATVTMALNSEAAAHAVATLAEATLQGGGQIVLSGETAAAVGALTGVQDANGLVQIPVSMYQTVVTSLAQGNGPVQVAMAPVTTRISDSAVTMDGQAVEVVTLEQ
Glucocorticoid receptor (Homo sapiens), sequence (P04150 whole entry, looked up, the tested form may be a part): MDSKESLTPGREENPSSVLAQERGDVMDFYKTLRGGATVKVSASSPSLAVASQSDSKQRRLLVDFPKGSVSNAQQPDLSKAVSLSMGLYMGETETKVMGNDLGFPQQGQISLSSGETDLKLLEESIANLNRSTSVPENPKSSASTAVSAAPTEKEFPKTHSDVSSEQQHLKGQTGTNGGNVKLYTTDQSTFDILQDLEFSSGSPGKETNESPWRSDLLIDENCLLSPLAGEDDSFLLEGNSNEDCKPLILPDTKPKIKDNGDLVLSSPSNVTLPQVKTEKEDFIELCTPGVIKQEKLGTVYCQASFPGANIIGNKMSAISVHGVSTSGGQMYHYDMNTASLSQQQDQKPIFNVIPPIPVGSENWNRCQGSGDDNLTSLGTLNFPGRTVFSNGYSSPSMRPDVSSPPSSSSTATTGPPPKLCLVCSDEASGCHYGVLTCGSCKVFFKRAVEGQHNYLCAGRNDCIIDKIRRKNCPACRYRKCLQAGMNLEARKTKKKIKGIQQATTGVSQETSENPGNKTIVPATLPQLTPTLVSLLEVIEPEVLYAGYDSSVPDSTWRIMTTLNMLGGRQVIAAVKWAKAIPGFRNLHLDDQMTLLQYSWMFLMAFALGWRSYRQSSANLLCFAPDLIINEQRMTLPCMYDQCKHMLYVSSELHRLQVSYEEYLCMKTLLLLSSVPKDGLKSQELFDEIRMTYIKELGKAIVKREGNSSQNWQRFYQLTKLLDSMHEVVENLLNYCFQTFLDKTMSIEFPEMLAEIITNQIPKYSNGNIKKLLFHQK
Hepatocyte nuclear factor 4-alpha (Homo sapiens), sequence (P41235 whole entry, looked up): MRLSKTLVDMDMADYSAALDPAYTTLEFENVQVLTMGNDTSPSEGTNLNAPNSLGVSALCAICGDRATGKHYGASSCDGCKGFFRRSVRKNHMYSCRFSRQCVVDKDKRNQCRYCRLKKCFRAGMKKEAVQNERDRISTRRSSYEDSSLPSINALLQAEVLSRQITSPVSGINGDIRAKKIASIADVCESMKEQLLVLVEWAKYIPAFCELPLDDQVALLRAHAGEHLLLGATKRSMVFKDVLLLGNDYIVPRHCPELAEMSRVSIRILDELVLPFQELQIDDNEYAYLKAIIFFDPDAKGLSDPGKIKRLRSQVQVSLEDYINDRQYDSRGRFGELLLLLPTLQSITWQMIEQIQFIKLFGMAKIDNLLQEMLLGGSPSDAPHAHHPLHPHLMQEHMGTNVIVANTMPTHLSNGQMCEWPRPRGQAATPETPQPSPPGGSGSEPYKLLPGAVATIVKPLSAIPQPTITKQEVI
Oxysterols receptor LXR-beta (Homo sapiens), sequence (P55055 whole entry, looked up, the tested form may be a part): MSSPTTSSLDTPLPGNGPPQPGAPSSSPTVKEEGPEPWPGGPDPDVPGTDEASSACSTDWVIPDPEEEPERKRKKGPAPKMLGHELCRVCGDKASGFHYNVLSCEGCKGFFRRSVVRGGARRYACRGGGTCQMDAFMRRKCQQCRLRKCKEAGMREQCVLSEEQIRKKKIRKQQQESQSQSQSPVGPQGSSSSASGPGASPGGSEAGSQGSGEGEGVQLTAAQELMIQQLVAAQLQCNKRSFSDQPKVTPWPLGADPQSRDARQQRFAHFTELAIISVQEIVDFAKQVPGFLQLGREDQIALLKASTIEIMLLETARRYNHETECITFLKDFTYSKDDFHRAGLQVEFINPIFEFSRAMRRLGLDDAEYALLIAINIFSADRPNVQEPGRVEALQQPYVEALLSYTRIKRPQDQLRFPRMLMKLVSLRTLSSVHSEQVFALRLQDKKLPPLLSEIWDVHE
Myc proto-oncogene protein (Homo sapiens), sequence (P01106 whole entry, looked up): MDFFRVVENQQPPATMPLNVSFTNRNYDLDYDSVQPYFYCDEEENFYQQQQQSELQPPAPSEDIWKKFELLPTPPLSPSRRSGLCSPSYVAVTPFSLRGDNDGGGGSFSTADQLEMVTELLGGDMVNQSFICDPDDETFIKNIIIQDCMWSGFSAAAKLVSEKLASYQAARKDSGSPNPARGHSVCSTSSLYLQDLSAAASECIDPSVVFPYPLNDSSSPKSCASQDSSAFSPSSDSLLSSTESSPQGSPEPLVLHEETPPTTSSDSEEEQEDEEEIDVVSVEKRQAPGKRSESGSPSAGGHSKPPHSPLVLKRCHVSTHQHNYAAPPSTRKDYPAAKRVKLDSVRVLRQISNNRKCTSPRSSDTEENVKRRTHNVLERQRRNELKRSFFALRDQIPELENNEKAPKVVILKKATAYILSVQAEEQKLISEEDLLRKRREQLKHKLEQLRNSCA
Cellular tumor antigen p53 (Homo sapiens), sequence (P04637 whole entry, looked up): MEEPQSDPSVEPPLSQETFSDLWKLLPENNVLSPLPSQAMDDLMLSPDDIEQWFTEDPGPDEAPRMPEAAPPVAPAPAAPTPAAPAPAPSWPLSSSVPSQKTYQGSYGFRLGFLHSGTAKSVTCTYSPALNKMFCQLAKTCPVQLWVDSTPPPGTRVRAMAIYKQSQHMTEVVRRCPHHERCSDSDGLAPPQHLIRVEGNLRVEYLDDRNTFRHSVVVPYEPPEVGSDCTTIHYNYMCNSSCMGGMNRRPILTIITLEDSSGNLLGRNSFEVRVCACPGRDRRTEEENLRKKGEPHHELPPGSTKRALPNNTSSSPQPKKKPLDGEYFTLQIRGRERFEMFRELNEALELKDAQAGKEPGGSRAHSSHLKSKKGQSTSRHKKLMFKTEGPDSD
Oxysterols receptor LXR-alpha (Homo sapiens), sequence (Q13133 whole entry, looked up, the tested form may be a part): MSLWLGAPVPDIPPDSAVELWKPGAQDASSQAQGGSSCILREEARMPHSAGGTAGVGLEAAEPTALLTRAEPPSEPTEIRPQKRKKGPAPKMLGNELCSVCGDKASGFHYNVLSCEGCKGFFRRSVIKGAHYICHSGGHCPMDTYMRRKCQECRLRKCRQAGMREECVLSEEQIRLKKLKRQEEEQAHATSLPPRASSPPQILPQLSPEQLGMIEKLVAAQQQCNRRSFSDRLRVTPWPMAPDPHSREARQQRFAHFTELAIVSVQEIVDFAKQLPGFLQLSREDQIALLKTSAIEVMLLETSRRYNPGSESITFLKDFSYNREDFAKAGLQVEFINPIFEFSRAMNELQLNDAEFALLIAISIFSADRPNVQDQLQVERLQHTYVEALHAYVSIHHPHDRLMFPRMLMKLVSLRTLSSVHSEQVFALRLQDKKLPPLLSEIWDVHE

A word on the AC50: it is the concentration giving half of the maximal activity seen. As for `CC1(C)C(C=C(Cl)Cl)C1C(=O)OC(C#N)c1cccc(Oc2ccccc2)c1` (stereo not given), the result in [1], in assay [2], in assay [3], in assay [4], in [5] and in [6] was inactive. The call in [7], in assay [8], in assay [9], in assay [11], in assay [12] and in assay [13] was inactive. Further, the AC50 in assay [10] is 0.723 µM (active); in [14] it was 13.9 µM (active).

Regarding `Nc1c(Cl)c(Cl)nc(C(=O)O)c1Cl`, the result in assay [15], in assay [2], in assay [16], in assay [3], in assay [5] and in assay [6] was inactive. Moreover, the call in assay [7], in assay [9], in assay [11], in assay [12], in assay [13] and in assay [14] was inactive. For the same molecule, the concentration at half-maximal activity (AC50) in assay [10] was 50 µM (active).

With `CC(C)N1C(=O)c2ccccc2NS1(=O)=O`, the result in assay [2], in assay [4], in [5], in assay [7], in assay [8] and in [9] was inactive. Further, the molecule was classed as inactive in assay [11], in assay [12], in assay [13] and in [14]. Moreover, the concentration at half-maximal activity (AC50) in assay [17] is 50 µM (active); in assay [16] it was 50 µM (active); in [10], 33 µM (active).

With `C=C(C)CN(CC)c1c([N+](=O)[O-])cc(C(F)(F)F)cc1[N+](=O)[O-]`, the molecule was called inactive in assay [1], in assay [2], in assay [4], in assay [6], in assay [7] and in [9]. Besides, the call in assay [11], in assay [12], in assay [13] and in assay [14] was inactive. Moreover, in assay [10], the AC50 was 4.69 µM (active).

For `CCCC(=NOCC)C1=C(O)CC(CC(C)SCC)CC1=O` (stereo not given), the molecule was classed as inactive in assay [2], in [17], in [16], in assay [3], in assay [5] and in assay [6]. Besides, the result in assay [18], in assay [7], in assay [9], in assay [10], in [11] and in assay [12] was inactive. Besides, the outcome in assay [13] and in assay [14] was inactive.
